GPR151 activ – human GPR151 activation. PathHunter beta-arrestin GPR151 cells, luminescence. activation, % at 11.2 µM. 1% of 650,000 active; in the data active = activation above about 4.9%;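 note: 0% = median of compound wells and 100% = cells with positive control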
Target sequence (Q8TDV0 whole entry, looked up): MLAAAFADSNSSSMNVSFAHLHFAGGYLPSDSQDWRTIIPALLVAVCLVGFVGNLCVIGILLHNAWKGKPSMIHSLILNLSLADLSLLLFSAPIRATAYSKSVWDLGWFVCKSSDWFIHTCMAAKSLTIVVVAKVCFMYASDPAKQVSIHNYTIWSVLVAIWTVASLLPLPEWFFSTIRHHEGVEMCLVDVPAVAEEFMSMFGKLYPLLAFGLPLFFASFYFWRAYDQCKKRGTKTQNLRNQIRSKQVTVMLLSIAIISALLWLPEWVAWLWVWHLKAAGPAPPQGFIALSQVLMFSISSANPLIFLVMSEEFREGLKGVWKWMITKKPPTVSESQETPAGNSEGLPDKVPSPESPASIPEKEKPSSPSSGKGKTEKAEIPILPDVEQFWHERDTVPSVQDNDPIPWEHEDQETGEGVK
FBW7 act – activators of human E3 ligase FBW7 | AID 1259310 | normalized activity (activation), % at 26.1 µM | AlphaScreen FBW7–phospho-cyclin E peptide binding, activator screen | Q969H0 | 0.13% of 650,000 active; in the data active = normalized activity above about 1.9%;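 note: purified mutant Fbw7 with reduced substrate affinity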
MITF primary – blocks human microphthalmia-associated transcription factor; inhibition, % at 2.6 µM; AID 1259374; 0.91% of 650,000 active; AlphaScreen MITF homodimerization, bead proximity signal; O75030; in the data active = inhibition above about 50%;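 note: 0% = vehicle wells with protein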
TEAD-YAP inh – TEAD-YAP interaction inhibition; HEK-TIYL cells, TEAD-Gal4/YAP UAS-luciferase luminescence; inhibition, % at 9.12 µM; 1.4% of 640,000 active; AID 1259422; in the data active = inhibition above about 32%;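 note: 0% = median of test compound wells and 100% = reference inhibitor wells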
* hit, by the source's call; ! = not confirmed by another sample. The list is not random: actives were taken first. Their share in the collection is about 3.5%.

SMILES	GPR151 activ	FBW7 act	MITF primary	TEAD-YAP inh
CCOc1ccc(/C=N/NC(=O)C(=O)Nc2cccc(C(F)(F)F)c2)cc1	0.2	0.0	17.5	5.6
O=C(Cn1cncn1)N/N=C/c1cc(Br)ccc1O	-0.6	-1.3	57.2*	16.7
Cc1nn(Cc2ccccc2)c(Cl)c1C(=O)OCc1cccc(S(=O)(=O)N(C)C)c1	1.0	0.0	-10.5	-4.5
COc1ccc(CCNc2nc(-c3ccccc3)nc3c2ncn3-c2ccsc2)cc1	1.1	0.2	11.6	-1.9
Cc1ccc(S(=O)(=O)NC2(C(F)(F)F)NC(=O)N(c3ccc(Cl)cc3)C2=O)cc1 (configuration not stated)	-0.2	0.0	-1.1	-5.2
COc1cc(C2C(C(=O)OC(C)C)=C(C)NC3=C2C(=O)CC(c2ccccc2)C3)c([N+](=O)[O-])cc1OC (configuration not stated)	0.9	-0.3	18.3	24.1
Cc1sc2ncnc(NCCc3ccc4c(c3)OCCO4)c2c1C	1.2	0.6	17.2	56.6*
CCC[C@@H]1NC(=O)[C@@H]2C[C@H](NC(=O)N[C@@H](C)c3ccccc3)CN2C1=O	-0.9	0.1	-10.8	-4.9
O=C1Nc2cc(C(=O)N3CCN(Cc4ccc5c(c4)OCO5)CC3)ccc2NC1CSCc1ccc(F)cc1 (configuration not stated)	-0.6	0.0	3.4	48.0*
O=S(=O)(c1ccc(NC(=S)N/N=C/c2cccc(O)c2O)cc1)N1CCOCC1	-0.1	-1.3	59.4*	3.6
CCNC(=O)c1ccc(CN2CCN(c3ccccc3)CC2)cc1	-0.9	0.2	-14.2	-1.5
N#C/C(=C\c1ccc(O)c(O)c1)C(=O)NCCCNC(=O)/C(C#N)=C/c1ccc(O)c(O)c1	-1.4	-0.1	96.1*	0.7
Cc1nc2ncnn2c(Nc2ccccc2Cl)c1C	-0.6	-0.1	0.6	9.3
COc1ccc(OC)c(Nc2nc(N3CCOCC3)c3ccccc3n2)c1	-1.6	0.1	8.7	7.7
c1ccc(-c2cnn3c(NCc4cccs4)ccnc23)cc1	-0.4	0.2	11.6	-47.6
O=C(Nc1ccc(C23CC4CC(CC(C4)C2)C3)cc1)c1cccc(Cl)c1	0.0	0.0	7.7	59.7*
CCN(CC)S(=O)(=O)c1ccc(-c2csc(=Nc3ccc(F)cc3)n2CCCO)cc1	0.8	-0.3	23.9	39.3*
CCOC(=O)C1=C(C)N=c2s/c(=C/c3ccc(-c4ccccc4[N+](=O)[O-])o3)c(=O)n2C1c1ccc(N(C)C)cc1 (configuration not stated)	-1.2	0.6	26.5	1.3
O=C(O)c1ccc(-c2cnc3ccc(NCCCO)nn23)cc1	-0.4	0.2	11.9	0.1
COc1ccc(OC)c(C2C(C#N)=C(N)Oc3c2c(=O)[nH]c2ccccc32)c1 (configuration not stated)	0.3	0.2	1.5	-4.7
CC1CCN(S(=O)(=O)c2cccc(C(=O)Nc3ccccc3C(=O)Nc3ccccc3)c2)CC1	-1.4	0.1	-13.0	-1.0
COc1cc(OC)cc(C(=O)NC(C(=O)NCCc2ccccn2)C(C)C)c1 (configuration not stated)	-2.2	-0.1	2.6	-0.6
CC1=C(C(=O)Nc2ccccn2)C(c2ccsc2)C2=C(CC(C)(C)CC2=O)N1 (configuration not stated)	1.9	-0.1	1.8	7.3
COCCNc1nc(-c2cccc(O)c2)ccc1C(=O)N(C)CCN(C)C	-0.2	0.2	13.3	4.7
COc1cc(C2C3=C(CCCC3=O)Nc3ccc4nc(C)ccc4c32)ccc1OC(C)=O (configuration not stated)	-0.2	-0.1	-12.0	-2.8
SMILES	GPR151 activ	FBW7 act	MITF primary	TEAD-YAP inh
COc1cc(C(=O)Nc2ccccc2C(=O)NCCc2ccccc2)cc(OC)c1OC	0.4	0.0	-7.5	38.9*
O=C(Nc1nc2ccccc2s1)c1ccc(C(=O)c2ccccc2)cc1	-0.7	-0.1	-2.9	-25.6
Cc1ccc(NC(=O)C2(S(=O)(=O)c3ccc(Cl)cc3)CC2)cc1	1.2	0.0	-6.8	1.1
O=C(CSc1nnc2ccc(-c3ccc(Cl)cc3)nn12)N1CCCc2ccccc21	-0.5	0.1	5.2	-2.8
CCN1CCN(S(=O)(=O)c2ccc(F)cc2)CC1	-0.4	-0.1	-3.3	7.9
Cc1cc(C)c2nc(SCC(=O)Nc3sccc3C(N)=O)cc(C)c2c1	1.2	0.1	-3.8	44.7*
Cc1ccc(/C(O)=C2\C(=O)C(=O)N(c3ccccn3)C2c2ccc(C(C)(C)C)cc2)cc1 (configuration not stated)	-1.1	-0.1	-8.6	44.2*
COc1ccc(CNC(=O)c2ccc3nc(-c4cccs4)c(-c4cccs4)nc3c2)cc1	-0.5	0.0	9.2	1.5
Cc1ccc(NC(=O)/C(=C/c2ccc(N(C)C)cc2)NC(=O)c2ccccc2F)cc1Cl	0.8	0.1	2.7	5.0
COc1cc(NC(=O)c2cnc(N3CCN(c4ccccn4)CC3)s2)cc(OC)c1OC	3.1	0.0	2.0	40.6*
C=CCN1C(=O)/C(=C\c2ccc(-c3cccc(C(=O)O)c3)o2)C(=O)NC1=S	0.7	-0.5	63.6*	0.0
CCc1c(-c2ccccc2)n(CCO)c2nc3c(c(=O)n(C)c(=O)n3C)n12	2.2	0.1	18.3	64.3*
Cn1nnnc1Sc1ccc([N+](=O)[O-])c2cnccc12	-0.1	0.0	-9.3	35.2*
O=C(NCC(c1cccnc1)N1CCc2ccccc2C1)c1ccc(Cl)c([N+](=O)[O-])c1 (configuration not stated)	1.1	0.0	-5.2	-11.7
COc1ccc(-c2cc(C(=O)N/N=C/c3c(C)[nH]c4ccccc34)[nH]n2)cc1OC	0.8	0.3	9.2	44.9*
N.N.N.N.N.N.N.N.N.N.N.N.N.N.O.O.[Cl-].[Cl-].[Cl-].[Cl-].[Cl-].[Cl-].[Ru+2].[Ru+2].[Ru+2]	0.4	0.6	46.9	40.8*
O=C(Nc1nc2ccccc2s1)c1ccc(Cl)cc1Cl	-8.2	-0.1	-6.9	81.3*
CCOC(=O)N1CCC(NC(=O)CCc2nc3cccnc3n2-c2ccccc2)CC1	0.6	-0.5	11.9	15.8
Cc1ccc2nc(SCC(=O)Nc3nc4ccccc4s3)[nH]c2c1	-2.0	0.2	16.4	-0.7
CNC(=O)c1ccccc1Nc1cc(Nc2ccc(N3CCOCC3)cn2)ncc1C(F)(F)F	-2.0	0.1	3.5	85.6*
CCOc1ccccc1C1c2[nH]c3ccccc3c2CCN1C(=O)CN1C(=O)CSC1=O (configuration not stated)	-0.9	-0.1	-3.2	-2.3
O=C1CCCc2occ(C(=O)N3CCC4(CC3)CC4C(=O)NCc3ccccc3)c21 (configuration not stated)	1.6	0.0	5.5	6.4
O=C(O)CCc1ccc(-c2cnn3c(NCc4ccco4)ccnc23)cc1	-4.0	1.1	18.8	33.1*
O=C(Nc1ccc(-c2ccc(N3CCCCC3)nn2)cc1)c1cccs1	0.3	7.4*	6.2	-16.8
O=C(Nc1ccc(N2CCOCC2)cc1)c1cccc(-n2cc(-c3nc4ccccc4o3)cn2)c1	-0.8	2.4*	-4.7	-6.5
SMILES	GPR151 activ	FBW7 act	MITF primary	TEAD-YAP inh
CC(C)c1ccc(C2NN=C(c3ccccc3)S2)cc1 (configuration not stated)	-7.1	0.6	-5.8	70.3*
CC(=O)C1=C(C)NC(SCC(=O)c2ccc(C)c(C)c2)=C(C#N)C1c1ccco1 (configuration not stated)	-0.4	1.9*	22.9	8.9
Cn1c(=O)c2c(nc3n(CCc4ccccc4)c(-c4ccccc4)cn23)n(C)c1=O	1.4	-0.3	-16.6	7.6
O=C(Nc1ccccc1)c1cc(NCCCN2CCCC2=O)nc2ccccc12	0.6	-0.1	-1.3	-3.1
N/C(=N\OC(=O)c1cc(Cl)ccc1Cl)c1ccccn1	-7.1	0.8	17.9	44.3*
O=C(c1ccc(-n2cccc2)cc1)N1CCN(Cc2csc(-c3ccccc3)n2)CC1	-0.4	-0.5	42.0	60.0*
